An excerpt weighted towards active compounds, which were near 12% of everything screened.
Shiga inhibitor – blocks Shiga toxin action in Vero cells; Vero cells, Shiga toxin protein synthesis inhibition reporter; inhibition, % at 38.7 µM; hit rate 9.2% among 290,000; AID 2315; in the data active = inhibition mostly above about 28%, no sharp cut-off; inactive = mostly below about 43%
SARS PLpro yeast – inhibitors of SARS-CoV papain-like protease in yeast; S. cerevisiae expressing SARS-CoV PLpro, growth rescue; Potency, µM (top dose mostly 32.9 µM), most hits filed as activators; hit rate 0.19% among 330,000; AID 485353; note: nearly all actives have a fitted effect of over 55% in size
NS1 function inh – inhibitors of influenza NS1 protein function; Potency, µM (doses to about 46.1 µM); hit rate 0.4% among 270,000; note: actives are rising curves; nearly all actives have a fitted effect of over 50% in size
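OD600 was taken as the measure of yeast growth restored by compound in an NS1-expressing S. cerevisiae strain. Cells had been washed out of glucose medium and diluted 1:100 into galactose -URA medium, pH 6.0.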
CHX counter – affects cycloheximide protein synthesis inhibition readout, counter-screen. cell reporter, cycloheximide protein synthesis inhibition counterscreen. max response, %. hit rate 12% among 300,000; in the data active = max response mostly above about 13%, no sharp cut-off; inactive = mostly below about 14%; note: read at 38.3 µM for the half of the compounds with a filed dose
Hits are given with their value. Unless noted, calls come from the whole dose curve.

What do the screens show for `O=C(Cn1nnc(-c2cccc(C(F)(F)F)c2)n1)N1CCCCCC1`?
Shiga inhibitor: inactive; SARS PLpro yeast: inactive; NS1 function inh: inactive; CHX counter: inactive

How did Cc1ccc(-n2ncc3c2CCCC3NC(=O)c2csnn2)cc1C (stereo not drawn) do in these assays?
Shiga inhibitor: 60; SARS PLpro yeast: inactive; NS1 function inh: inactive; CHX counter: 19

What do the screens show for `C/C(=N/N1CCN(Cc2cccc3ccccc23)CC1)c1ccco1`?
Shiga inhibitor: 17.0; SARS PLpro yeast: inactive; NS1 function inh: inactive; CHX counter: inactive

Results for COc1ccc2c(c1)O/C(=C\c1ccco1)C2=O ?
Shiga inhibitor: inactive; SARS PLpro yeast: inactive; NS1 function inh: inactive; CHX counter: 30

Results for Cc1cc(NCCCn2ccnc2)n2ncc(-c3ccc(Cl)cc3)c2n1 ?
Shiga inhibitor: 83; SARS PLpro yeast: inactive; NS1 function inh: inactive; CHX counter: 40

How did CCOC(=O)N/N=C/c1cccc(Cl)c1Cl do in these assays?
Shiga inhibitor: 79; SARS PLpro yeast: inactive; NS1 function inh: inactive; CHX counter: 40

Results for O=C(CSc1ccc(-c2ccccc2)nn1)c1ccccc1 ?
Shiga inhibitor: 60; SARS PLpro yeast: inactive; NS1 function inh: inactive; CHX counter: 42

Results for CC(C)S(=O)(=O)c1cnc(N2CCOCC2)nc1N ?
Shiga inhibitor: inactive; SARS PLpro yeast: inactive; NS1 function inh: inactive; CHX counter: inactive

Results for O=C(CCn1c(=O)oc2ccccc21)N1CCC2(CC1)OCCO2 ?
Shiga inhibitor: inactive; SARS PLpro yeast: inactive; NS1 function inh: inactive; CHX counter: 14

How did Fc1ccc2nc(Nc3nc4c(F)cc(F)cc4s3)sc2c1 do in these assays?
Shiga inhibitor: inactive; SARS PLpro yeast: inactive; NS1 function inh: inactive; CHX counter: inactive

How did O=C(Nc1ccc([N+](=O)[O-])cc1)c1ccccc1F do in these assays?
Shiga inhibitor: 116.9; SARS PLpro yeast: inactive; CHX counter: 39.0

What do the screens show for `Cc1ccc(/C=C/C(=O)Nc2ccc(S(N)(=O)=O)cc2)o1`?
Shiga inhibitor: inactive; SARS PLpro yeast: inactive; NS1 function inh: inactive; CHX counter: inactive

What do the screens show for `CCN(CC)c1ccc(NC(=O)c2ccc(Br)o2)cc1`?
Shiga inhibitor: inactive; SARS PLpro yeast: inactive; NS1 function inh: inactive; CHX counter: 42.6

How did Cc1c(C)n(Cc2ccccc2)c2ncnc(NN)c12 do in these assays?
Shiga inhibitor: inactive; SARS PLpro yeast: inactive; NS1 function inh: inactive; CHX counter: 14.8

How did CCN1CCc2nc3sc(C(=O)N4CCc5ccccc5C4)c(N)c3cc2C1 do in these assays?
Shiga inhibitor: inactive; SARS PLpro yeast: inactive; NS1 function inh: inactive; CHX counter: inactive

Results for COc1ccc(C(=O)CC(=O)C(=O)Nc2ccc(C)c(Cl)c2)cc1 ?
Shiga inhibitor: inactive; SARS PLpro yeast: inactive; NS1 function inh: inactive; CHX counter: 23

What do the screens show for `CCN(c1ccc(OC)cc1)S(=O)(=O)c1ccc2c(c1)CC(C)N2C(=O)C1CC1` (stereo not drawn)?
Shiga inhibitor: inactive; SARS PLpro yeast: inactive; NS1 function inh: inactive; CHX counter: 22

Results for C(=N\N=C\c1cccs1)/c1cccs1 ?
Shiga inhibitor: 71.2; SARS PLpro yeast: inactive; CHX counter: 45.1

Results for O=C(N/N=C/c1ccccn1)NC12CC3CC(CC(C3)C1)C2 ?
Shiga inhibitor: 70; SARS PLpro yeast: inactive; NS1 function inh: inactive; CHX counter: 39

Results for O=C1N=C(N2CCCCC2)S/C1=C\c1ccncc1 ?
Shiga inhibitor: inactive; SARS PLpro yeast: inactive; NS1 function inh: inactive; CHX counter: inactive

How did COc1cccc(OC)c1C1=CC(=O)C[C@H](c2ccc3c(c2)OCO3)C1 do in these assays?
SARS PLpro yeast: inactive

How did CCN(CC)C(=O)Cn1cnc2sc(C(=O)NCCCN3CCOCC3)c(C)c2c1=O do in these assays?
Shiga inhibitor: inactive; SARS PLpro yeast: inactive; NS1 function inh: inactive; CHX counter: inactive

What do the screens show for `COc1ccc(-c2csc(Nc3ccc(C)cn3)n2)cc1OC`?
Shiga inhibitor: 75.4; SARS PLpro yeast: inactive; NS1 function inh: inactive; CHX counter: 34.0

Results for CCOC(=O)c1c(C)[nH]c(C)c1C(=O)C(Cc1ccccc1)N(C)C (stereo not drawn) ?
Shiga inhibitor: inactive; SARS PLpro yeast: inactive; NS1 function inh: inactive; CHX counter: inactive

Results for Cc1c(NC(=O)c2cccc(NC(=O)Cc3ccc(F)cc3)c2)c(=O)n(-c2ccccc2)n1C ?
SARS PLpro yeast: inactive

What do the screens show for `COc1ccc(NC(=S)Nc2ccc(N)c([N+](=O)[O-])c2)cc1`?
Shiga inhibitor: inactive; SARS PLpro yeast: inactive; NS1 function inh: inactive; CHX counter: 21

What do the screens show for `CCCCC(=O)N1C/C=C\C(c2ccc(OC)cc2)N(Cc2ccc(F)cc2)C(=O)C1C` (stereo not drawn)?
Shiga inhibitor: inactive; CHX counter: inactive

Results for CC(C)(C)[C@H]1C=C(C(=O)Nc2ccccc2)O[C@@H](OCc2ccc(CO)cc2)C1 ?
Shiga inhibitor: inactive; SARS PLpro yeast: inactive; NS1 function inh: inactive; CHX counter: 12.1

Results for CCCCn1c(CCC(=O)O)nc2cc(S(=O)(=O)N(CC)CC)ccc21 ?
Shiga inhibitor: inactive; SARS PLpro yeast: inactive; NS1 function inh: inactive; CHX counter: inactive

How did COc1ccc(-c2nc3ccccc3[nH]2)cc1 do in these assays?
Shiga inhibitor: inactive; SARS PLpro yeast: inactive; NS1 function inh: inactive; CHX counter: 25

How did COc1cccc2c1OCC(C(=O)OCc1cccnc1)=C2 do in these assays?
Shiga inhibitor: inactive; SARS PLpro yeast: inactive; NS1 function inh: inactive; CHX counter: 15

Results for COc1ccc(-c2cc(=O)c3c(O)cc(O)cc3o2)cc1O ?
Shiga inhibitor: 70.1; CHX counter: 34.0

Results for Cc1cccc(-n2ncc3c2CCCC3NC(=O)Cn2cccn2)c1C (stereo not drawn) ?
Shiga inhibitor: inactive; SARS PLpro yeast: inactive; NS1 function inh: inactive; CHX counter: 19

How did Cc1ccc(NC(=O)Nc2ncnc3nc[nH]c23)cc1 do in these assays?
Shiga inhibitor: 41; SARS PLpro yeast: inactive; NS1 function inh: inactive; CHX counter: 22

Results for CCOC(=O)c1c(C)[nH]c(C)c1C(=O)COC(=O)c1ccc(S(=O)(=O)C(F)F)cc1 ?
SARS PLpro yeast: inactive

Results for Cc1[nH]n(-c2ccccc2)c(=O)c1N=Nc1cccc(C(=O)O)c1 ?
SARS PLpro yeast: inactive; NS1 function inh: inactive; CHX counter: 41.7

Results for O=C(NC1CCSc2ccccc21)c1ccc(F)c(S(=O)(=O)N2CCOCC2)c1 (stereo not drawn) ?
Shiga inhibitor: inactive; SARS PLpro yeast: inactive; NS1 function inh: inactive; CHX counter: inactive

Results for Cc1nnsc1C(=O)Nc1ccc(Cl)cc1Cl ?
Shiga inhibitor: inactive; SARS PLpro yeast: inactive; NS1 function inh: inactive; CHX counter: inactive

Results for CC1CN(C(=O)COc2ncnc3ccccc23)CC(C)O1 (stereo not drawn) ?
Shiga inhibitor: inactive; SARS PLpro yeast: inactive; NS1 function inh: inactive; CHX counter: inactive

What do the screens show for `Cc1ccc(NC(=O)c2ccco2)c(NC(=O)c2cccs2)c1`?
Shiga inhibitor: inactive; SARS PLpro yeast: inactive; NS1 function inh: inactive; CHX counter: inactive

How did O=C(O)c1ccc(-c2ccc(/C=c3/sc4nc5ccccc5n4c3=O)o2)cc1Cl do in these assays?
Shiga inhibitor: inactive; SARS PLpro yeast: inactive; NS1 function inh: inactive; CHX counter: inactive
